# Experiments:
# Conditions in all cases: concentration: 1 μM, replicates: in singlicate; n = 1
# PIK3C2G = system: PIK3C2G
# PIK3CA = system: PIK3CA
# PIK3CB = system: PIK3CB
# PIK3CD = system: PIK3CD
# PIK3CG = system: PIK3CG
# PIK4CB = system: T1, PIK4CB
# T1 construct: gene PI4KB
# PIKFYVE = system: PIKFYVE
# PIM1 = system: PIM1
# PIM2 = system: PIM2
# PIM3 = system: PIM3
# PIP5K1A = system: PIP5K1A
# PIP5K1C = system: PIP5K1C
# PIP5K2B = system: PIP5K2B
# PIP5K2C = system: T2, PIP5K2C
# T2 construct: gene PIP4K2C
# PKAC-alpha = system: T3, PKAC-alpha
# T3 construct: gene PRKACA
# PKAC-beta = system: T4, PKAC-beta
# T4 construct: gene PRKACB
# PKMYT1 = system: PKMYT1
# PKN1 = system: PKN1
# PKN2 = system: PKN2
# PLK1 = system: PLK1
# 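Further: KINOMEscan kinase panel screen.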
Structure (SMILES),%Inh (PIK3C2G) [%],%Inh (PIK3CA) [%],%Inh (PIK3CB) [%],%Inh (PIK3CD) [%],%Inh (PIK3CG) [%],%Inh (PIK4CB) [%],%Inh (PIKFYVE) [%],%Inh (PIM1) [%],%Inh (PIM2) [%],%Inh (PIM3) [%],%Inh (PIP5K1A) [%],%Inh (PIP5K1C) [%],%Inh (PIP5K2B) [%],%Inh (PIP5K2C) [%],%Inh (PKAC-alpha) [%],%Inh (PKAC-beta) [%],%Inh (PKMYT1) [%],%Inh (PKN1) [%],%Inh (PKN2) [%],%Inh (PLK1) [%]
Cc1ccccc1CC(=O)N1CCc2cc(-c3cn(C)c4ncnc(N)c34)ccc21 [GSK2603346],0,0,0,25,0,0,0,0,0,0,0,15,0,5,0,0,0,15,20,0
COc1cccc(CC(=O)N2CCc3cc(-c4cn(C)c5ncnc(N)c45)ccc32)c1 [GSK2608899],0,6,14,0,27,0,0,19,0,2,0,10,34,0,4,12,10,19,0,9
COc1ccc(NC(=O)c2ccoc2)cc1-c1ccc(C(=O)NCC2CC2)cc1 [GW810437],0,9,24,0,12,20,31,0,12,0,7,0,0,0,15,15,0,0,0,50
O=C(O)C(F)(F)F.O=c1[nH]ccc2nc(N[C@@H]3CCNC3)nc(Nc3ccc4c(c3)S(=O)(=O)CC4)c12 [GSK2181306],23,9,100,34,86,0,0,89,96.6,99,57,84,84,76,24,43,16,0,71,31
CC(C)c1nc(-c2ccc(F)c(NS(=O)(=O)c3c(F)cccc3F)c2)c(-c2ccnc(Nc3ccc(N4CCOCC4)nc3)n2)s1 [GSK1804250],0,0,0,10,0,0,66,7,0,0,0,46,9,78,1,0,4,59,12,15
Cc1ccc(C)c(NC(=O)Nc2ccc(C)c(-c3ccc(C(=O)Nc4ccncc4)cc3)c2)c1 [GSK1398473],0,0,0,0,0,8,0,16,0,1,0,0,8,2,27,20,17,26,0,0
O=C(Nc1c(F)cccc1F)c1cc(C(=O)c2ccccc2F)c[nH]1 [GSK1326180],0,0,0,0,0,0,0,0,0,0,34,49,0,25,0,5,3,8,0,18
Fc1cc(Cl)ccc1Nc1ccnc2cc(-c3ccc(CN4CCSCC4)o3)ccc12 [GW560106],0,0,0,9,0,0,1,8,0,0,30,59,9,74,27,22,0,0,0,0
CCOc1nccc(-c2c(-c3ccc(F)cc3)ncn2C2CCNCC2)n1 [SB-249175],1,9,0,18,45,3,7,0,3,5,0,14,0,21,11,25,23,6,18,9
Nc1ncnc2scc(-c3ccc(NC(=O)Cc4cc(F)ccc4F)cc3)c12.O=C(O)C(F)(F)F [SB-731254-M],13,0,0,0,23,22,0,0,0,19,0,0,0,0,13,15,23,4,26,9
Cc1ccc(NC(=O)c2cccc(N3CCCCC3)c2)cc1-c1ccc(C(=O)NCC2CC2)cc1 [GSK1917008],45,1,0,25,0,11,0,15,0,0,0,25,8,0,0,14,0,17,0,0
Nc1cccc(-c2ccc3c(N)n[nH]c3c2)c1 [GSK2193613],0,0,40,2,0,0,0,11,0,0,0,28,0,16,0,4,8,0,0,0
O=C1NC(=O)C(c2ccccc2Cl)=C1Nc1cccc(Cl)c1 [SB-342409],0,0,0,0,0,0,0,0,0,0,11,15,13,5,0,0,27,100,0,0
Cl.Cl.NC(CNC(=O)c1cc(Br)c(-c2ccnc3[nH]ccc23)s1)c1ccccc1 (stereo not drawn) [GSK1322949],0,1,0,0,22,0,0,40,0,34,74,85,86,57,98.4,97.2,16,14,33,15
CNc1nccc(-c2ccc3c(N)n[nH]c3c2)n1 [GSK2206003],1,0,0,0,17,0,0,18,0,13,54,60,32,35,23,4,4,0,0,6
Cc1ccc(Nc2ccnc(Nc3ccc(C)c(F)c3)n2)cc1O.Cl [GW582868],0,0,0,11,0,8,24,52,0,0,27,47,5,70,0,0,0,23,0,0
COc1ccc(C)c(Nc2ccnc(Nc3ccc(-c4cnc[nH]4)cc3)n2)c1.Cl [GW784041],11,0,0,0,11,58,0,0,9,0,0,33,33,67,8,22,2,0,0,11

Structure (SMILES),%Inh (PIK3C2G) [%],%Inh (PIK3CA) [%],%Inh (PIK3CB) [%],%Inh (PIK3CD) [%],%Inh (PIK3CG) [%],%Inh (PIK4CB) [%],%Inh (PIKFYVE) [%],%Inh (PIM1) [%],%Inh (PIM2) [%],%Inh (PIM3) [%],%Inh (PIP5K1A) [%],%Inh (PIP5K1C) [%],%Inh (PIP5K2B) [%],%Inh (PIP5K2C) [%],%Inh (PKAC-alpha) [%],%Inh (PKAC-beta) [%],%Inh (PKMYT1) [%],%Inh (PKN1) [%],%Inh (PKN2) [%],%Inh (PLK1) [%]
Cl.Cl.NCC(NC(=O)c1cc(-c2cccnc2)c(-c2ccnc3[nH]ccc23)s1)c1ccccc1 (stereo not drawn) [GSK1323434],0,0,0,2,0,0,59,16,0,0,29,80,10,65,95.7,91.2,10,0,0,2
CN(c1ccc(NC(=O)N2CCN(CCCN3CCOCC3)CC2)cc1)c1ccnc(Nc2ccc(CS(C)(=O)=O)cc2)n1.Cl [GW830899],0,0,0,0,0,100,0,16,0,0,0,26,32,55,0,29,25,0,0,3
O=C(Nc1n[nH]c2nc(-c3ccccc3)ccc12)C1CC1 [SB-708999],9,11,0,41,5,0,28,0,16,0,46,84,12,34,4,0,0,11,0,16
Cl.N#CCc1ccc(Nc2nccc(Nc3ccc(Oc4ccccc4)cc3)n2)cc1 [GW639905],7,0,0,0,0,0,13,0,0,0,26,34,20,78,0,0,0,39,0,0
CN1CCN(Cc2ccc(NC(=O)Nc3ccc(N(C)c4ccnc(Nc5ccc(CS(C)(=O)=O)cc5)n4)cc3)cc2)CC1.Cl [GW827654],6,0,16,0,26,30,7,0,0,45,74,0,69,78,0,23,10,41,0,7
Fc1cc(Cl)ccc1Nc1ccnc2cc(-c3ccc(CN4CCOCC4)o3)ccc12 [GW560109],0,0,0,21,0,16,5,0,0,0,0,44,31,75,8,37,0,100,0,0
CN(c1ccc(F)c(NC(=O)c2cccc(OC(C)(C)C#N)c2Cl)c1)c1ccc2nc(NC(=O)C3CC3)sc2n1,30,0,9,0,5,0,50,0,14,6,34,0,3,0,17,0,4,4,0,0
Cn1cc(-c2ccc3c(c2)CCN3C(=O)Cc2cc(F)cc(F)c2F)c2c(N)ncnc21 [GSK2634140],0,0,62,0,7,0,0,12,0,0,10,0,13,12,0,4,0,0,0,0
Cc1cc(-c2c(-c3ccc(F)cc3)ncn2CCCN2CCOCC2)nc(N)n1 [SB-222517],20,23,0,0,36,46,0,11,26,15,0,0,0,0,26,16,4,0,10,12
COC(=O)Nc1nc2ccc(Oc3ccc(NC(=O)Nc4cc(C(F)(F)F)ccc4F)cc3)cc2[nH]1.Cl [GW654607],0,0,17,0,3,0,0,0,0,0,0,30,34,16,0,6,0,39,16,0
O=C(O)C(F)(F)F.O=c1[nH]ccc2nc(N[C@@H]3CCNC3)nc(Nc3cc(Cl)cc(Cl)c3)c12 [GSK2188764],18,7,25,43,53,56,20,44,0,66,75,75,86,85,20,35,8,83,81,81
Cn1cc(-c2ccc3c(c2)CCN3C(=O)Cc2cc(F)cc(C(F)(F)F)c2)c2c(N)ncnc21 [GSK2635225],47,0,8,0,0,0,0,2,0,6,27,28,2,15,6,0,0,6,0,8
Cn1cc(-c2cnc(N)c3c(-c4ccc5c(c4)CCN5C(=O)Cc4ccccc4)csc23)cn1 [GSK2593074],35,8,0,0,3,100,0,0,15,1,0,0,1,0,9,0,8,0,7,0
COc1cccc2c(-c3ccncc3)c(-c3ccc(F)cc3)nn12 [GW468513],0,0,0,11,0,0,0,9,0,0,0,64,6,26,23,31,0,6,0,0
CN(c1ccc(NC(=O)Nc2cccc(Cl)c2)cc1)c1ccnc(N)n1.Cl [GW830707],11,0,20,48,0,3,0,0,11,3,12,0,0,29,13,26,3,0,0,26
Cc1cc(-c2ccnc(Nc3cccc(C#N)c3)n2)cc(C)c1O [GSK1440913],24,1,0,47,67,97,90,0,0,0,11,70,61,94.9,3,0,6,0,14,0

# — PMC5540273 (PLoS ONE, 2017)
